Key:
[1] = target: Rho-associated protein kinase 1 (Homo sapiens) (UniProt Q13464); settings: at 1 µM;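 note: reported values are mean percent inhibition of ROCK1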
[2] = target: Rho-associated protein kinase 2 (Homo sapiens) (UniProt O75116); settings: at 0.1 µM
[3] = target: Rho-associated protein kinase 2 (Homo sapiens) (UniProt O75116); settings: at 1 µM
[4] = target: Ribosomal protein S6 kinase alpha-1 (Homo sapiens) (UniProt Q15418); settings: at 0.1 µM
[5] = target: Ribosomal protein S6 kinase alpha-1 (Homo sapiens) (UniProt Q15418); settings: at 1 µM
[6] = target: Ribosomal protein S6 kinase alpha-3 (Homo sapiens) (UniProt P51812); settings: at 0.1 µM
Ribosomal protein S6 kinase alpha-3 (Homo sapiens), sequence (P51812 whole entry): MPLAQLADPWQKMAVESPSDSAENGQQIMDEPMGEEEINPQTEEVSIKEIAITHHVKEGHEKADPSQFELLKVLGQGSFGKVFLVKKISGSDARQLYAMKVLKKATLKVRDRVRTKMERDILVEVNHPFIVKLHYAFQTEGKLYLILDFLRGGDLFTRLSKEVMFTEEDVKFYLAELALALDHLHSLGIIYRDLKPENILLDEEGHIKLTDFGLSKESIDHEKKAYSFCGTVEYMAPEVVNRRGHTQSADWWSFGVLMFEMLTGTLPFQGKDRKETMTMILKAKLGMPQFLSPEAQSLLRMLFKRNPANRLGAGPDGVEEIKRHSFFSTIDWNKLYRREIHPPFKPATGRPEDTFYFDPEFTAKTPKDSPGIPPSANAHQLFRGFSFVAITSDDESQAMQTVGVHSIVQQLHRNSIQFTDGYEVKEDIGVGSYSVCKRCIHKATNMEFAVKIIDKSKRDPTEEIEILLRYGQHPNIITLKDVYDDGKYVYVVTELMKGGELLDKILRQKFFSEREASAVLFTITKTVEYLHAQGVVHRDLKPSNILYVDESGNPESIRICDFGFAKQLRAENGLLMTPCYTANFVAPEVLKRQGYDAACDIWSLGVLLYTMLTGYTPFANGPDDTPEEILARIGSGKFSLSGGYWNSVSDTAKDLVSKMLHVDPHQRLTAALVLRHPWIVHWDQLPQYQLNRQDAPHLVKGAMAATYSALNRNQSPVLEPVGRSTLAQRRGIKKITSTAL

[7] = target: Ribosomal protein S6 kinase alpha-3 (Homo sapiens) (UniProt P51812); settings: at 1 µM
[8] = target: Ribosomal protein S6 kinase alpha-2 (Homo sapiens) (UniProt Q15349); settings: at 0.1 µM
Ribosomal protein S6 kinase alpha-2 (Homo sapiens), sequence (Q15349 whole entry): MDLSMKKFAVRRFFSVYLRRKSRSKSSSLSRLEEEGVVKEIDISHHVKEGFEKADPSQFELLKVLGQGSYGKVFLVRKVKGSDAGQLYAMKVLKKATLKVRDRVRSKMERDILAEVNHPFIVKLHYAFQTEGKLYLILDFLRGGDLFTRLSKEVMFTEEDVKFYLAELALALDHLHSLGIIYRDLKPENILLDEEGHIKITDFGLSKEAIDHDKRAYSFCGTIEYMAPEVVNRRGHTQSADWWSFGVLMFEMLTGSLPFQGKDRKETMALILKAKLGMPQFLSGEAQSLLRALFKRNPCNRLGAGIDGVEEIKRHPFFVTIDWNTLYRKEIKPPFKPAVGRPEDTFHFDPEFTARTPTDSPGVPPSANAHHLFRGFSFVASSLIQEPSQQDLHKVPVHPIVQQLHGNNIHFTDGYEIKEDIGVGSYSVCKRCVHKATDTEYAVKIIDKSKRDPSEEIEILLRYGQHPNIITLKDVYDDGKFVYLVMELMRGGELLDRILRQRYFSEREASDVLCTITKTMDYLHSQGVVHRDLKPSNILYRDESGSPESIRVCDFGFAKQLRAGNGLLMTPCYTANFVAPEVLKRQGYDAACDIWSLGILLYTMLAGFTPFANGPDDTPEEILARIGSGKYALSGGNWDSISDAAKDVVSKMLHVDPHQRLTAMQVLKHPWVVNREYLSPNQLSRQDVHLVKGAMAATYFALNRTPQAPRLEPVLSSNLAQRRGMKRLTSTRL

[9] = target: Ribosomal protein S6 kinase alpha-2 (Homo sapiens) (UniProt Q15349); settings: at 1 µM
[10] = target: Ribosomal protein S6 kinase alpha-6 (Homo sapiens) (UniProt Q9UK32); settings: at 0.1 µM
[11] = target: Ribosomal protein S6 kinase alpha-6 (Homo sapiens) (UniProt Q9UK32); settings: at 1 µM
[12] = target: T1, Serine/threonine-protein kinase Sgk1 (Homo sapiens) (UniProt O00141); settings: at 0.1 µM
T1 sequence (whole entry): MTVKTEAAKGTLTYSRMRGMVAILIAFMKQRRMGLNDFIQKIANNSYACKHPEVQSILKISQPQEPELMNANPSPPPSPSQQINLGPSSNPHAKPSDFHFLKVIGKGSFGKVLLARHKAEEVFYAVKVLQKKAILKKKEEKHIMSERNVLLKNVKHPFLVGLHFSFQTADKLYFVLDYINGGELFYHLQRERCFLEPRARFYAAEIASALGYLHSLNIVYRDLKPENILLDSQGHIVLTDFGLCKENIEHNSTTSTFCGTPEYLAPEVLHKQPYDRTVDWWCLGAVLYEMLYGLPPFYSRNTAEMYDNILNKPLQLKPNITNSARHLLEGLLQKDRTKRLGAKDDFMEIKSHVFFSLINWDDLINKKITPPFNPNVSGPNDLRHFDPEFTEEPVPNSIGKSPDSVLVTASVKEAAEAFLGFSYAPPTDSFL

[13] = target: T1, Serine/threonine-protein kinase Sgk1 (Homo sapiens); settings: at 1 µM
[14] = target: T2, Serine/threonine-protein kinase Sgk2 (Homo sapiens) (UniProt Q9HBY8); settings: at 0.1 µM
T2 sequence (whole entry): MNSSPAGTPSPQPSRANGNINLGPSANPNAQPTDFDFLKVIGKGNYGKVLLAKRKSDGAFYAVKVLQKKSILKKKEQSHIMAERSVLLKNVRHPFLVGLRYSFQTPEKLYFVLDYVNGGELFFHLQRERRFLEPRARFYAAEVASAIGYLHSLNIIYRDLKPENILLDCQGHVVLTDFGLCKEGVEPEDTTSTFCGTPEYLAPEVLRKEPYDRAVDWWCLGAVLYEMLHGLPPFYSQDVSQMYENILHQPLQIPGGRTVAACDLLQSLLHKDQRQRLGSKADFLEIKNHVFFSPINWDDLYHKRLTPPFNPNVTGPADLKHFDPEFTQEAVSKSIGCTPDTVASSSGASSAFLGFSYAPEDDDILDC

[15] = target: T2, Serine/threonine-protein kinase Sgk2 (Homo sapiens); settings: at 1 µM
[16] = target: T3, Serine/threonine-protein kinase Sgk3 (Homo sapiens) (UniProt Q96BR1); settings: at 0.1 µM
T3 sequence (whole entry): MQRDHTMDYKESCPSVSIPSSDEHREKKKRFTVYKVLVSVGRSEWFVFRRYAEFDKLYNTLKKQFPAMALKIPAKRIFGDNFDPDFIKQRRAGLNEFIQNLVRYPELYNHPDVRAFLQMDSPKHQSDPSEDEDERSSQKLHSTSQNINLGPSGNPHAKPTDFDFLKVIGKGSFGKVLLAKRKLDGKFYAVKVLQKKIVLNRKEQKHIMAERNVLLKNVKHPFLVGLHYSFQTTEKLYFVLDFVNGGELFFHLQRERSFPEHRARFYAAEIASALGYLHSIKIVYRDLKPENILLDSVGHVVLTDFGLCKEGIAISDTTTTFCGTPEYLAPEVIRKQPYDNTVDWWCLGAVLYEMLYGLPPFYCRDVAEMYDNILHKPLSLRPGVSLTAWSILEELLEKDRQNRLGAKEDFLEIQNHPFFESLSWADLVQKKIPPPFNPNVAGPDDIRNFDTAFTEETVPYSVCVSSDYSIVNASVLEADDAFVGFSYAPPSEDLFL

[17] = target: T3, Serine/threonine-protein kinase Sgk3 (Homo sapiens); settings: at 1 µM
[18] = target: 5'-AMP-activated protein kinase catalytic subunit alpha-1 (Homo sapiens) (UniProt Q13131); settings: at 0.1 µM
[19] = target: 5'-AMP-activated protein kinase catalytic subunit alpha-1 (Homo sapiens) (UniProt Q13131); settings: at 1 µM
[20] = target: 5'-AMP-activated protein kinase catalytic subunit alpha-2 (Homo sapiens) (UniProt P54646); settings: at 0.1 µM;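 note: mean inhibition measured on the AMPK complex of alpha2, beta1 and gamma1 subunits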
5'-AMP-activated protein kinase catalytic subunit alpha-2 (Homo sapiens), sequence (P54646 whole entry, looked up): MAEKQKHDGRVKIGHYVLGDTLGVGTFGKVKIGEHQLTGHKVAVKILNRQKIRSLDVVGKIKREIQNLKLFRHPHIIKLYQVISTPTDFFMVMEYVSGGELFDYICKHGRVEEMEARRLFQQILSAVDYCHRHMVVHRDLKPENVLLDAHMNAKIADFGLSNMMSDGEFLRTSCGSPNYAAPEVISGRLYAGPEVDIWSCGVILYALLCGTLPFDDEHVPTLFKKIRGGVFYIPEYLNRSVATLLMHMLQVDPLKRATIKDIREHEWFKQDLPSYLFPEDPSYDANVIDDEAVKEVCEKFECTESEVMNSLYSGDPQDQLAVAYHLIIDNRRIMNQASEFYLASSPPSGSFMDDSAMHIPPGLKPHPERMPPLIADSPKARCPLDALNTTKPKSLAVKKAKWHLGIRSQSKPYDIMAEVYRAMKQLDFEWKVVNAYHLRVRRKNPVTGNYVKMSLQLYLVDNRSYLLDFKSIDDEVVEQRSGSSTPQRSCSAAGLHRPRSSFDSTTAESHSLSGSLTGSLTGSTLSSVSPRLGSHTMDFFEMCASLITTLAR

Rho-associated protein kinase 1 (Homo sapiens), sequence (Q13464 2-1354 limits assumed): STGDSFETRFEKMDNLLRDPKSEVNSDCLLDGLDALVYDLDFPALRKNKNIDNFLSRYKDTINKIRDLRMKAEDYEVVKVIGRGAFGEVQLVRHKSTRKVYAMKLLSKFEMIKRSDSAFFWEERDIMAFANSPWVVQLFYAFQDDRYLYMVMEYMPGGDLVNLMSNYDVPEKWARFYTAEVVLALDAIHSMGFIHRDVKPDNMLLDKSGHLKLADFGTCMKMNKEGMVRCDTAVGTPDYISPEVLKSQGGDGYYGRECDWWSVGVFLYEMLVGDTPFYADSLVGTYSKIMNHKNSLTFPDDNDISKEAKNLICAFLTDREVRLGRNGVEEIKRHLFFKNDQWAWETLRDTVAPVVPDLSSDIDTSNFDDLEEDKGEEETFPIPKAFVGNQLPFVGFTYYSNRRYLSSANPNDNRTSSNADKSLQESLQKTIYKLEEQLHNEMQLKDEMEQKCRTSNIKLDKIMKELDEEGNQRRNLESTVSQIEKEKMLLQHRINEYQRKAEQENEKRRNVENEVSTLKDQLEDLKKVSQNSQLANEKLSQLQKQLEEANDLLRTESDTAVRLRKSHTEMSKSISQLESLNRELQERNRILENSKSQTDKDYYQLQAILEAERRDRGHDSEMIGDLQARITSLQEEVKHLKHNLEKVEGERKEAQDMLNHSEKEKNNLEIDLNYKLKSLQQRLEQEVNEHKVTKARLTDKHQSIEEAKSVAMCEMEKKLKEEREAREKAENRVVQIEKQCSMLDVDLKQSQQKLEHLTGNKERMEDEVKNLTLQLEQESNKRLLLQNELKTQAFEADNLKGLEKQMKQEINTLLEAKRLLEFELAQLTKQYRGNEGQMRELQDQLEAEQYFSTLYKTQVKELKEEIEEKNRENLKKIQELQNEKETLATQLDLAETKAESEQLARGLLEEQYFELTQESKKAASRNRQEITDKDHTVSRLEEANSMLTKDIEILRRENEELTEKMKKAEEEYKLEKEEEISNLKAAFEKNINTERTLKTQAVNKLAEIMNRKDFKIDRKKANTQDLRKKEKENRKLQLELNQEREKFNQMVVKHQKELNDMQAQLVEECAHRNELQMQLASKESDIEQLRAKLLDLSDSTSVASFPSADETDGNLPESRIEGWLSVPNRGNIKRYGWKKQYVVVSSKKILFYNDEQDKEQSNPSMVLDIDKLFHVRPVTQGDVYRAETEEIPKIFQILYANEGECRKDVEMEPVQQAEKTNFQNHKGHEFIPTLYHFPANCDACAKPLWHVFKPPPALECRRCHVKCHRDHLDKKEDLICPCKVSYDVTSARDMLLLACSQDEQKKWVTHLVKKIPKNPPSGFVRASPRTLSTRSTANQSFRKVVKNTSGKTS
Rho-associated protein kinase 2 (Homo sapiens), sequence (O75116 whole entry, looked up): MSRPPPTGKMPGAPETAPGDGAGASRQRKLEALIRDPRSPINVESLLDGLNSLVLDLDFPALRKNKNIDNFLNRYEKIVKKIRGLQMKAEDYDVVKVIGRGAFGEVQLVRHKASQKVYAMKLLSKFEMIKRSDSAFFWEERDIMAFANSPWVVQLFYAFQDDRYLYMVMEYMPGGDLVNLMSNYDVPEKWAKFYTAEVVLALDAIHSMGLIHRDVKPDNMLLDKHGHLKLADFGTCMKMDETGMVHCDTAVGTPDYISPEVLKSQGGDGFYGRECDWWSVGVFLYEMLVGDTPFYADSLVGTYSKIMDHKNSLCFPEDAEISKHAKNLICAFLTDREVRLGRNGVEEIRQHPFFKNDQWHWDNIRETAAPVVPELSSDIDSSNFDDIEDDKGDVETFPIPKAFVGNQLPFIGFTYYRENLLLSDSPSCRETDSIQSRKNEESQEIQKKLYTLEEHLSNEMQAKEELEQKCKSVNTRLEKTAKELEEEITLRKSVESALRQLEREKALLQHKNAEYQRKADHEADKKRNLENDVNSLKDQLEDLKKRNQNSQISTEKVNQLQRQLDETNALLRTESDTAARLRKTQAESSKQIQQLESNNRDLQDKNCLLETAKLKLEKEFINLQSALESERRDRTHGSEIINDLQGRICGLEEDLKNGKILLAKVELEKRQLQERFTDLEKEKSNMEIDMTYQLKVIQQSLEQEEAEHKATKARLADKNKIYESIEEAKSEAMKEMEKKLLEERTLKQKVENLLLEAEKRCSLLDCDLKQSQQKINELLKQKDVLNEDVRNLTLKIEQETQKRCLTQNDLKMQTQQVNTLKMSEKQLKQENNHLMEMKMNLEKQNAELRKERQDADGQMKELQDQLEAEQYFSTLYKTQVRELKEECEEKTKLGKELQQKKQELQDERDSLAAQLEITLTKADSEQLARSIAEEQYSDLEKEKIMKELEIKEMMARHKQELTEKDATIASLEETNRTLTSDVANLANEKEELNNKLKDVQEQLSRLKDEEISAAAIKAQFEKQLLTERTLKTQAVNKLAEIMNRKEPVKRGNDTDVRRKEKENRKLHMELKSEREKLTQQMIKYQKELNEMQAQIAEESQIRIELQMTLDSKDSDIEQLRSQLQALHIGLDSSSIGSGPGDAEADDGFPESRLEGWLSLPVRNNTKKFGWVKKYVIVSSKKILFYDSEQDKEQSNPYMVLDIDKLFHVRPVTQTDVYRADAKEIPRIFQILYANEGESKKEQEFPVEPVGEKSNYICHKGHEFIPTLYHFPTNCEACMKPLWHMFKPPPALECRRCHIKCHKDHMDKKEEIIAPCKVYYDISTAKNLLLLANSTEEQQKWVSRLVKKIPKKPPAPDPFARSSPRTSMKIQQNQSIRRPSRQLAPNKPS

SMILES	inhibition [1] [%]	inhibition [2] [%]	inhibition [3] [%]	inhibition [4] [%]	inhibition [5] [%]	inhibition [6] [%]	inhibition [7] [%]	inhibition [8] [%]	inhibition [9] [%]	inhibition [10] [%]	inhibition [11] [%]	inhibition [12] [%]	inhibition [13] [%]	inhibition [14] [%]	inhibition [15] [%]	inhibition [16] [%]	inhibition [17] [%]	inhibition [18] [%]	inhibition [19] [%]	inhibition [20] [%]
C[C@@H](Oc1cc(-n2cnc3ccc(OCC4CCN(C)CC4)cc32)sc1C(N)=O)c1ccccc1Cl	7.23	3.44	9.54	3.39	16.8	4.17	22.5	5.72	22.4	8.06	42.4	2.62	4.04	4.94	3.37	2.38	3.66	6.05	24.5	8.96
CNC(=O)c1cncc(/C=C/c2c(C)cccc2C)c1	0.33	1.01	1.34	1.16	0.45	0.6	-0.28	1.22	0.63	0.47	0.69	0.67	2.02	5.07	-3.14	-1.1	0.16	-0.07	0.48	-4.03
C/C(Nc1ccc(S(N)(=O)=O)cc1)=C1/C(=O)Nc2ccccc21	5.13	2.95	9.54	1.62	14.5	1.49	14.6	2.22	23.4	2.94	20.7	5.32	18.4	1.82	2.83	0.76	2.1	1.16	9.79	3.01
CCS(=O)(=O)c1ccc(OC)c(Nc2ncc(-c3cccc(-c4ccccc4F)c3)o2)c1	1.4	1.1	1	0.18	1.38	0.3	0.84	0.3	2.3	-0.01	0.75	1.23	0.04	1.37	1.29	-0.5	-0.32	0.4	0.95	1.79
NC(=O)Cc1ccccc1Oc1nccc(-c2c(-c3ccc(F)cc3)ncn2C2CCNCC2)n1	1.73	-0.06	0.19	1.2	0.63	0.99	1.35	1.2	3.57	1.6	2.01	-0.43	0.48	1.13	0.76	0.96	0.86	2.61	1.44	1.24
CCC(=O)Nc1ccc(C)c(-c2ccc(C(=O)NCC3CC3)cc2)c1	4.2	2.63	3.64	0.56	0.53	0.82	0.79	1.75	2.09	0.01	1.25	1.88	2.02	1.32	0.49	2.14	2.43	1.31	2.54	4.95
COc1ccc2cc(-c3c(-c4ccncc4)nc(-c4ccc([S+](C)[O-])cc4C)n3C)ccc2c1 (stereo not given)	-0.59	-0.57	-0.64	-0.66	-1.48	-0.38	-0.28	0.02	-0.67	-0.13	0.61	-0.3	0.17	-1.2	0.22	-0.05	0.65	-0.62	-0.8	3.22
O=C(Nc1n[nH]c2nc(-c3ccco3)ccc12)C1CC1	3.74	1.89	3	0.92	0.86	-0.05	0.78	0.54	1.46	0.59	0.71	2.03	0.33	0.71	0.28	-0.55	1.28	-0.2	1.85	1.32
O=C(Nc1ccc(Oc2ccc3[nH]c(NC(=O)c4ccccc4)nc3c2)cc1)Nc1cc(C(F)(F)F)ccc1F	6.36	3.35	8.83	1.17	5.03	0.81	1.47	3.12	20.5	1.69	2.72	1.68	3.96	2.66	4.13	1.78	2.24	2.87	2.98	0.79
COc1cc2ncn(-c3cc(OCc4ccccc4C(F)(F)F)c(C(C)=O)s3)c2cc1OC	2.18	1.87	2.95	1.38	2.01	0.97	1.14	2.48	2.5	1.64	1.71	2.88	2.59	3.09	3.04	3.08	2.17	1.8	2.83	-0.02
COc1cccc(/C=N/Nc2ncnc3c2cnn3-c2cccc(OC)c2)c1	3.6	2.65	3.61	1.05	0.75	0.86	1.4	1.64	2.21	0.2	1.54	1.88	1.38	1.32	2.15	2.71	2.43	1.52	2.74	5.39
C[C@@H](Oc1cc(-n2cnc3ccc(OC4CCN(C)CC4)cc32)sc1C(N)=O)c1ccccc1Cl	5.39	1.57	5.08	2.3	12.4	3.29	21.8	4.54	20.2	7.23	40.4	1.16	1.49	2.92	1.45	3.29	2.26	5.35	21.6	5.98
Fc1ccc(-c2ncn(C3CCNCC3)c2-c2ccnc(Oc3ccc(Oc4ccccc4)cc3)n2)cc1	1.68	2.53	3.69	3.01	2.7	1.73	2.37	3.61	3.8	2.38	3.14	1.53	2.46	3.23	3.39	4.76	2.42	2.46	4.03	8.18
